PubChem BioAssay (NCI)
About 83,000 compounds went through this panel and 20% of them were active in at least one assay; those are over-represented in the sample as a whole.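 Method: cells in 96-well plates; compound added at one concentration; 48 h incubation; percent growth measured; values under 10 scored active.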 A number with no mark means an inactive call. The source made the active and inactive calls.

System: SN12C renal
Assay: NCI-60 one-dose screen, 48 h (100 = growth as untreated, 0 = no growth, -100 = all killed)
Details: 10 µM unless noted

Row | SMILES | growth
1 | O=C(CCN1CCCCC1)c1ccc2ccccc2c1 | 96.7%
2 | O=C(N/N=C/c1c(Cl)cccc1Cl)c1cccc(Nc2ccnc(C(F)(F)F)c2)c1 | 91%
3 | CCc1ccc(C2=C/C(=C/c3ccccc3)C(=O)N2CCc2ccc(S(N)(=O)=O)cc2)cc1 | 101%
4 | COc1cc2c(cc1OCCCCCOc1ccc(-n3c(C)nc4ccccc4c3=O)cc1)N=C[C@@H]1CCCN1C2=O | 12.7%
5 | CCN(CCO)CCC(=O)c1ccc([N+](=O)[O-])cc1 | 107%
6 | COc1c(B(O)O)cccc1-c1nc2ccc3[nH]ncc3c2c2c1CCC2 | 74.3%
7 | Cc1ccc(-c2cc(O)c(-c3ccc(C)cc3C)cc2O)c(C)c1 | 68.9%
8 | C=C(C)[C@@H]1CC[C@]2(c3ncc(C)o3)CC[C@]3(C)[C@H](CC[C@@H]4[C@@](C)(CCC#N)[C@H](C(=C)C)CC[C@]43C)[C@@H]12 | -91.5% [100 µM] (active)
9 | Nc1nc(Nc2ccccc2)c2ncn(Cc3ccc4c(c3)OCO4)c2n1 | 43%
10 | CC(=O)OC[C@]12CC[C@@H](C(=O)CBr)[C@@H]1[C@H]1CC[C@@H]3[C@@]4(C)CCCNC(C)(C)[C@@H]4CC[C@@]3(C)[C@]1(C)CC2 | -37.8% [100 µM] (active)
11 | C[C@@H]1C[C@H]2C(=O)O[C@@H](C)[C@H](NC(=O)[C@H](Cc3cc(F)cc(F)c3)NC(=O)Nc3ccc(Cl)cc3F)C(=O)N3C[C@H](O)C[C@H]3C(=O)N3CCN(C)C[C@H]3C(=O)N[C@@H](C)C(=O)N2C1 | 22.9%
12 | COC(=O)C(=Cc1ccccc1[N+](=O)[O-])C(=O)OC | 51.1%
13 | CC1Cc2c(Cl)ncnc2N(C)c2ccc(Cl)cc21 (configuration not stated) | 2.41% (active)
14 | CC1(C(=O)O)CCC(N)(C(=O)O)C1(C)C (configuration not stated) | 107%

System: UO-31 renal
Assay: as above
Details: 10 µM unless noted

Row | SMILES | growth
15 | O=C(Nc1ccc(CN2CCOCC2)c(C(F)(F)F)c1)c1nc2ccc3[nH]ncc3c2c2c1CCCC2 | 73%
16 | CC(C)[C@H]1CCC2=C3CC[C@]45OC(=O)[C@@]6(CCC(C)(C)C[C@H]64)CC[C@@]5(C)[C@]3(C)CC[C@@]21C | 67.9% [100 µM]
17 | Cc1ccc2c(c1)/C(=N\N=C/c1cn(C(C)C)c3ccccc13)C(=O)N2 | 57.8%
18 | COc1ccc(C(=O)c2nccc3cc(OC)c(OC)cc23)cc1OC | 82.8%
19 | Nc1cc(C(=O)O)[nH]c(=S)n1 | 87.5%
20 | CC1(C)CC[C@]2(C(=O)O)CC[C@]3(C)C(=CC[C@@H]4[C@@]5(C)C/C(=C/c6cccnc6)[C@H](O)C(C)(C)[C@@H]5CC[C@]43C)[C@@H]2C1 | -57.6% [100 µM] (active)
21 | ClC1=C(Cl)C(Cl)=C(Cl)C1=Cc1ccccc1 | -87.1% (active)
22 | CCCCC(CCCCCC(CCCC)C1NC(C)Cc2cc(OC)c(OC)cc21)C1NC(C)Cc2cc(OC)c(OC)cc21 (configuration not stated) | -83.5% (active)
23 | COc1ccccc1S(=O)Nc1ccccc1 (configuration not stated) | 85.9%
24 | Cc1cnc(N)nc1OCC(C)(C)CNC(=O)c1cccc(-c2ccc(S(=O)(=O)Nc3ccc4c(c3)N(C(=O)C3CC3)CCC4)cc2)c1 | 62%
25 | C=C(C)[C@@H]1CC[C@]2(COC(=O)c3ccccc3C(=O)O)CC[C@]3(C)[C@H](CC[C@@H]4[C@@]5(C)CC[C@H](OC(=O)c6ccccc6C(=O)O)C(C)(C)[C@@H]5CC[C@]43C)[C@@H]12 | 27.7% [100 µM]
26 | Cc1cc(N2CCCCCC2)nc(N2CCN(CC(=O)Nc3ccc4c(ccn4Cc4ccccc4)c3)CC2)n1 | 27.7%
27 | CC1(C)C(=O)/C(=C\c2cccnc2)C[C@]2(C)[C@H]3CC[C@@H]4[C@H]5[C@H](C(=O)/C=C/c6cccnc6)CC[C@]5(C(=O)O)CC[C@@]4(C)[C@]3(C)CC[C@@H]12 | -32.9% [100 µM] (active)
28 | CCN(CC)CCSC(=O)C(O)(c1ccccc1)C1CCCC1 (configuration not stated) | 78.1%
29 | O=C(NNc1ccc(-c2ccccc2)nn1)c1ccccc1 | 89%
30 | Cc1cc2c(C(C)C)c(O)c(O)c(C=NCc3ccoc3)c2c(O)c1-c1c(C)cc2c(C(C)C)c(O)c(O)c(C=NCc3ccco3)c2c1O | 36.2%
31 | c1ccc(-c2nnc(-c3c[nH]c4ncccc34)s2)cc1 | 51.6%
32 | Cc1ccc(-c2cc(-c3ccc(C)cc3)nc(NCCNc3ccnc4cc(Cl)ccc34)n2)cc1 | -68.5% (active)
